This passage reports outcome results from PubChem BioAssay (Tox21).

Structures are written as SMILES. Calls of active or inactive are those of the source. Calls follow the shape of the dose curve; as a rule, active = well fitted activation curve with a large enough effect in the repeat runs; inconclusive = weak or mixed curves; inactive = flat fitted curve, though single readings scatter.

The assay is described as follows: A CellTox Green Cytotoxicity Assay to monitor cytotoxicity in HepG2 cells - 0 hour (AID 1224882). Also: nearly all actives have a fitted effect of over 35% in size. The note with it: CellTox Green fluorescence; series mostly up to 76.8 µM. The text has this:
National Center for Advancing Translational Sciences [NCATS]
NIH Chemical Genomics Center [NCGC]
U.S. Environmental Protection Agency [EPA]
National Institutes of Environmental Health Sciences [NIEHS]
National Toxicology Program [NTP]
Cell-based models are critical for drug discovery. Determining the natural cytotoxic effects resulting from test compounds is an essential research activity. A CellTox Green Cytotoxicity Assay to monitor cytotoxicity in real time of continues cell culture during 40 hours of the compound treatment was used to screen Tox21 10K library compounds in HepG2 cells. CellTox Green Cytotoxicity Assay is a nonlytic, homogeneous, biofluorescent method to measure cytotoxicity in cell culture after experimental manipulation. The assay system uses a proprietary asymmetric cyanine dye that is excluded from viable cells but preferentially stains the dead cell's DNA. […] Viable cells produce no appreciable increases in fluorescence. Therefore, the fluorescence signal produced by the binding interaction with dead cell DNA is proportional to cytotoxicity.
The mixture of HepG2 cell suspension and reagents were dispensed at 600cells/6 ul/well in 1536-well tissue culture treated black solid bottom plates using a Multidrop dispenser. After the assay plates were incubated at a 37 C/5% CO2 incubator for 5 hours, 23 nL of compounds dissolved in DMSO, positive and negative controls was transferred to the assay plate by a pintool work station. The plates were incubated at 37 C for 40 hours. The fluorescence intensity were measured at 0h, 8h, 16h, 24h, 32h and 40h time points using ViewLux plate reader during compound treatment.
Take `C=CCNC(N)=S`: the compound was called inactive.

Take `CC1=C(C)S(=O)(=O)CCS1(=O)=O`: the call was inactive.

Turning to `O=C(O)c1cc(C(=O)O)cc(S(=O)(=O)O)c1`, the call was inactive.

Turning to `C[C@H]1C[C@@H]2[C@H]([C@@H](O)C[C@@]3(C)[C@H]2CC[C@]3(O)C(=O)CO)[C@@]2(C)C=CC(=O)C=C12`, the outcome was inactive.

Turning to `C=C(C)C(=O)Nc1ccc(Cl)c(Cl)c1`, the result was inactive.

Take `CCCCCCOCCO`: the outcome was inactive.

Consider `O=c1[nH]c(=O)n([C@H]2C[C@H](O)[C@@H](CO)O2)cc1Br`, for which the call was inactive.

Take `CCc1cccc(C)c1N`: the outcome was inactive.

For `CCC(O)OC(O)CC` (stereo not given), the outcome was inactive.

`C#CCN(C)Cc1ccccc1`: the compound was called inactive.

Consider `CCCCCC(N)=O`, for which the outcome was inactive.

As for `CC(C)(C)[C@@H](O)[C@@H](Cc1ccc(Cl)cc1)n1cncn1`, the result was inactive.

In the case of `O=[N+]([O-])c1ccc(/C=C/c2ccc([N+](=O)[O-])cc2S(=O)(=O)O)c(S(=O)(=O)O)c1`, the call was inactive.

`N[C@@H](Cc1cc(I)c(Oc2cc(I)c(O)c(I)c2)c(I)c1)C(=O)O`: the result was inactive.

In the case of `CCCCCCCCCCCCCCO`, the outcome was inactive.

`CCCCCOC(C)=O`: the call was inactive.

`OCCOCCN1CCN(C2=Nc3ccccc3Sc3ccccc32)CC1`: the compound was called inactive.

Consider `O=S(=O)(O)c1ccc2ccccc2c1`, for which the outcome was inactive.

Regarding `CCCSc1ccc2nc(NC(=O)OC)[nH]c2c1`, the compound was called inactive.

Regarding `CC(=O)CC(=O)Nc1ccccc1`, the compound was classed as inactive.

As to `O=C(O)c1ccc2c(c1)C(=O)OC2=O`, the call was inactive.

As to `CCCC(C)=O`, the call was inactive.

With `C=C(C)C(=O)O[C@H]1C[C@@H]2CC[C@@]1(C)C2(C)C`, the outcome was inactive.

With `CCCCCCCC(=O)OC`, the outcome was inactive.

With `O=C(O)c1cc(=O)c2c(OCC(O)COc3cccc4oc(C(=O)O)cc(=O)c34)cccc2o1`, the call was inactive.

With `Cc1cccc(O)c1`, the compound was called inactive.

`CC(c1cc2ccccc2s1)N(O)C(N)=O` (stereo not given): the compound was called inactive.

In the case of `C#C[C@]1(O)CC[C@H]2[C@@H]3CCC4=CC(=O)CC[C@@H]4[C@H]3CC[C@@]21C`, the compound was classed as inactive.

For `CN(C)CCC(c1ccccc1)c1ccccn1` (stereo not given), the call was inactive.

Take `C=CCOC(=O)c1ccccc1C(=O)OCC=C`: the compound was classed as inactive.

For the compound `CCCCCCCCCC`, the result was inactive.

Consider `COCCCOc1ccnc(CS(=O)c2nc3ccccc3[nH]2)c1C` (stereo not given), for which the compound was classed as inactive.

In the case of `Nc1ccccc1[N+](=O)[O-]`, the compound was called inactive.

In the case of `CC(C)(N)CO`, the call was inactive.

`O=S1(=O)CC=CC1`: the outcome was inactive.

`CCCCCCCCCCCCOCCO`: the compound was classed as inactive.

Regarding `CC(C)c1ccc(S(=O)(=O)O)cc1`, the compound was classed as inactive.

Take `c1ccc(OCCOc2ccccc2)cc1`: the result was inactive.

Consider `CC1CCC2CC1C2(C)C` (stereo not given), for which the compound was classed as inactive.

With `Fc1ccc(Br)cc1`, the compound was called inactive.
